# SARS 3CLpro inh: SARS-CoV 3CLpro protease inhibition | P0C6X7 | recombinant SARS-CoV 3CLpro, quenched FRET peptide cleavage | inhibition, % at 6 µM | 290,000 compounds, 0.14% hits; in the data active = inhibition above about 12%
# BJeLR lethal: kills HRASV12-expressing BJeLR cells; BJeLR (HRASV12) viability, CellTiter-Glo ATP luminescence, 48 h; inhibition, % (concentration not given with the values); 300,000 compounds, 0.17% hits; in the data active = inhibition above about 50%; inconclusive = no clear call, values can overlap the other calls
# BoNT-A LC inh2: blocks Botulinum neurotoxin A light chain protease. 360,000 compounds, 0.17% hits. inhibition, % at 10 µM. multiplex microsphere protease substrate cleavage, flow cytometry; in the data active = inhibition above about 30%; inconclusive = no clear call, values can overlap the other calls; also: plate controls were buffer without enzyme for full effect and enzyme alone for no effect
# BoNT-F LC inh: BoNT F light chain protease inhibition | Multiplex microsphere protease cleavage assay, flow cytometry | inhibition, % at 10 µM | 360,000 compounds, 0.22% hits | AID 588497; in the data active = inhibition above about 35%, passing the limit was not always enough; inconclusive = no clear call, values can overlap the other calls; also: plate controls were buffer without enzyme for full effect and enzyme alone for no effect
# Bead autofluor: flagged as autofluorescent in microsphere protease counterscreen | compound autofluorescence counterscreen, microsphere flow cytometry; stronger effect = higher value | fluorescence intensity (no concentration beside the values) | 360,000 compounds, 3.1% hits; in the data active = fluorescence intensity above about 16000; inconclusive = no clear call, values can overlap the other calls
# Anthrax LF inh2: blocks Bacillus anthracis lethal factor protease | P15917 | multiplex microsphere protease cleavage assay, LF | AID 588501 | inhibition, % at 10 µM | 360,000 compounds, 0.12% hits; in the data active = inhibition above about 30%; inconclusive = no clear call, values can overlap the other calls; also: plate controls were buffer without enzyme for full effect and enzyme alone for no effect
# Target sequence (P15917 whole entry, looked up): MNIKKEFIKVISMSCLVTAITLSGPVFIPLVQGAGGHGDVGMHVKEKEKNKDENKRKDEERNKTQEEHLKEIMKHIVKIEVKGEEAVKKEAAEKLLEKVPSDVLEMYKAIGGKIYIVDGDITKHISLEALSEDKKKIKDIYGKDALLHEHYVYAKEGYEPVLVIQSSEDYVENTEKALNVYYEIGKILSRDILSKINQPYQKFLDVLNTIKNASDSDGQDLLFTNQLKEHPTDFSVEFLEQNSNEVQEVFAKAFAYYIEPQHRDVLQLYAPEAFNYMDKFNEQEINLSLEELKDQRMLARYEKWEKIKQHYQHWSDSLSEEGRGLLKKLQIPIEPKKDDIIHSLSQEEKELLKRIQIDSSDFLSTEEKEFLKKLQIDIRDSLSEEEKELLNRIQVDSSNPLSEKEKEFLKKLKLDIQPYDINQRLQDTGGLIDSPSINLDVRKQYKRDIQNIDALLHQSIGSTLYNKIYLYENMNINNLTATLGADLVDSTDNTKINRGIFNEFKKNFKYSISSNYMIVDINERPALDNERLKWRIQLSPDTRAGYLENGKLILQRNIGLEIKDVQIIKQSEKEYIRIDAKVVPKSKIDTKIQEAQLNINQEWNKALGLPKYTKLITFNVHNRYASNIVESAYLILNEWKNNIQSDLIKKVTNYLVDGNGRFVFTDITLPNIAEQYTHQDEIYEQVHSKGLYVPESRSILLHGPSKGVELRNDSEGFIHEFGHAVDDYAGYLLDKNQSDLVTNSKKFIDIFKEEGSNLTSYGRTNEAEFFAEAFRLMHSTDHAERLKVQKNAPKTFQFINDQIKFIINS
# BoNTA LC inh 1: inhibitors of Botulinum neurotoxin A light chain protease. shares compounds with BoNT-F LC inh. multiplex microsphere protease assay, flow cytometry. inhibition, % at 10 µM. 720 compounds, 3% hits. AID 602139; in the data active = inhibition above about 32%
# BoNT-F LC CP1: inhibitors of Botulinum neurotoxin F light chain protease; 720 tested, under 10 active; inhibition, % at 10 µM; multiplex microsphere protease cleavage assay, flow cytometry; shares compounds with BoNT-F LC inh
# Anthrax LF CP1: inhibitors of Bacillus anthracis lethal factor protease | AID 602142 | 720 tested, under 10 active | multiplex microsphere protease cleavage assay, LF | inhibition, % at 10 µM | shares compounds with BoNT-F LC inh
# * hit, by the source's call; u = inconclusive; x = no result given. An excerpt weighted towards active compounds, which were near 3.6% of everything screened. Unless noted, no rule for the calls is given here.
SMILES,SARS 3CLpro inh,BJeLR lethal,BoNT-A LC inh2,BoNT-F LC inh,Bead autofluor,Anthrax LF inh2,BoNTA LC inh 1,BoNT-F LC CP1,Anthrax LF CP1
O=C(NNC(=O)c1ccccc1C(F)(F)F)c1csc(N2CCOCC2)n1,-1.5,-0.6,-0.8,4.3,5883,0.5,x,x,x
CCCCCOc1ccc(C(=O)NC(C(=O)O)C(C)C)cc1 (stereo not given),4.6,-1.7,u,38.8*,6207,4.3,0.1,-1.9,-1.7
C=CCn1c(O)c(C(C)=Nc2ccc(N(CC)CC)cc2)c(=O)[nH]c1=O,-0.1,-0.8,-1.3,-5.1,6132,-6.4,x,x,x
COc1ccc(C(CNC(=O)c2cccc(NS(=O)(=O)c3ccccc3)c2)N2CCCC2)cc1 (stereo not given),x,x,-4.0,4.4,6451,-4.9,x,x,x
O=C(Cn1cnc2sc(-c3ccccc3)cc2c1=O)NCCc1ccccc1,-0.1,6.4,0.9,44.7*,4551,0.3,1.2,2.5,1.7
COc1ccc(NS(=O)(=O)c2ccc(OC)c(N(C)S(=O)(=O)c3ccc(Cl)cc3)c2)cc1,2.5,-4.6,-0.2,-44.6,8934,-10.9,x,x,x
CCC(C)c1cc(S(=O)(=O)N2CCOCC2)ccc1OC (stereo not given),-1.5,x,2.0,43.7*,3252,1.7,-1.2,-3.6,-2.6
O=C(COc1ccccc1C(=O)c1cnn(-c2ccccc2)c1)Nc1ccccc1,1.5,-8.5,0.4,1.8,1951,-1.7,x,x,x
Cc1cc(C)cc(N2C(=O)NC(=O)/C(=C\c3cccn3-c3ccccc3)C2=O)c1,1.9,1.5,6.5,67.5*,6580,31.0*,-0.4,-3.1,3.1
CSc1ccc(-c2nc(CN3CCCCC3c3cccnc3)c(C)o2)cc1 (stereo not given),0.3,13.1,-0.1,-4.3,12272,-9.6,x,x,x
Cc1n(C)c2cc(Cl)ccc2[n+]1Cc1ccccc1,-0.1,14.4,-0.5,-0.8,3755,0.3,x,x,x
CC(Sc1nccn1C)C(=O)Nc1ccc(Cl)cn1 (stereo not given),x,9.9,-0.6,3.7,6391,1.2,x,x,x
CCc1ccc(-c2cc(C(F)(F)F)n3nc(C(=O)Nc4c(C)nn(Cc5ccccc5C)c4C)cc3n2)s1,-4.3,-11.7,29.2,18.9,19939*,30.5*,3.2,-4.3,3.5
CCOC(=O)NCc1ccc2c(c1)cc(C)n2C,-3.8,2.9,41.3*,21.5,13397,41.8*,-0.1,-7.5,-1.2
O=C1CCC(=O)N1N1C(=O)C2C3c4ccccc4C(c4ccccc43)C2C1=O (stereo not given),0.8,-6.1,-0.1,-0.9,2004,-1.8,x,x,x
COc1cc2c(cc1OC)C(c1cc(OC)c(OC)c(OC)c1)C1(O)C(=O)OCC1(O)C2 (stereo not given),x,x,-0.2,4.7,3391,-2.1,x,x,x
Cc1ccc(-c2nc(N3CCOCC3)sc2C(=O)N2CCCCC2)cc1,1.3,-2.6,0.0,-6.6,2189,-0.5,x,x,x
COC(=O)c1ccc(COc2ccc(-c3nn[nH]n3)cc2)cc1,-2.1,6.9,48.8*,47.3*,4697,-28.3,-0.1,3.1,-2.2
NS(=O)(=O)c1cccc(NC(=O)CC(NC(=O)c2ccccc2Cl)c2ccccc2)c1 (stereo not given),-3.2,5.3,-1.5,34.7*,3427,9.0,0.6,-4.2,-0.8
NC(=O)c1ncn([C@@H]2O[C@H](CNCc3ccc(OCC(=O)Nc4ccccn4)cc3)[C@@H](O)[C@H]2O)n1,x,x,-0.3,-2.8,3494,-5.8,x,x,x
O/N=C/Cc1[nH]c2ccccc2c1-c1ccccc1,5.3,6.7,-2.8,-7.1,4111,-2.9,x,x,x
Cc1ccccc1OCC(=O)N1N=C(C(F)(F)F)CC1(O)C(C)(C)C (stereo not given),0.2,1.3,0.2,13.6,3769,3.7,x,x,x
COc1ccc(C(=O)NCC2CCCO2)cc1 (stereo not given),4.1,-10.6,2.5,35.8*,2090,-0.4,-0.3,-1.0,-2.0
Cc1cc2cc(CNC(=O)Nc3ccccc3)ccc2n1C,4.4,5.0,55.6*,-153.4,2200,-78.2,9.7,-48.2,-8.0
Oc1ccc(Br)cc1C=Nc1ccc2c3c(cccc13)CC2,-2.9,0.8,33.3*,-4.6,3654,13.3,8.3,-1.5,4.2
SMILES,SARS 3CLpro inh,BJeLR lethal,BoNT-A LC inh2,BoNT-F LC inh,Bead autofluor,Anthrax LF inh2,BoNTA LC inh 1,BoNT-F LC CP1,Anthrax LF CP1
N#Cc1ccc(S(=O)(=O)NC2CCCCNC2=O)cc1 (stereo not given),1.4,-2.0,-1.3,42.0*,3770,-0.3,1.0,-8.5,0.2
Cc1ccc(OCCNC(=O)c2ccccc2O)cc1,6.0,-11.0,-0.8,35.7*,4460,12.3,-1.0,-10.6,-2.7
COc1ccc(CCNC(=O)CCCc2ccccc2)cc1OC,0.8,-11.1,1.9,34.7*,3365,9.6,-0.1,-5.4,2.1
CCn1c(SCC(=O)c2c[nH]c3ccccc23)nc2cc(S(=O)(=O)N3CCOCC3)ccc21,0.2,-2.4,48.9*,-16.5,5805,17.5,15.0,-10.7,10.5
CCCN(C(=O)CSc1ccccc1C(=O)O)C1CCS(=O)(=O)C1 (stereo not given),x,x,-0.8,-11.0,4006,-3.6,x,x,x
COc1cccc(Sc2ccccc2/C=N/NC(N)=O)c1,6.0,28.4,-0.5,-2.7,3839,-2.5,x,x,x
CN1CCN(CC(=O)Nc2nnc(-c3cccs3)s2)CC1,3.1,-4.7,3.3,36.2*,2108,-0.2,-0.8,-5.1,0.2
COc1ccc(-c2cc(C(F)(F)F)nc(SCC(=O)N3CC(C)OC(C)C3)n2)cc1OC (stereo not given),7.7,4.7,x,x,x,x,x,x,x
Cc1ccc(Cn2cccc(-c3nc4ccccc4s3)c2=O)cc1,-4.1,-1.5,3.0,4.1,4380,-2.6,x,x,x
COc1ccc(NC(=O)CN(C)C(=O)c2ccc(C)c(S(=O)(=O)N3CCCCC3)c2)cc1,x,x,0.0,-8.8,4041,3.5,x,x,x
Cc1cc(C)n2nc(C(=O)Nc3c(C)nn(Cc4ccc(F)cc4)c3C)cc2n1,-0.9,1.1,-0.9,4.3,4003,-2.8,-1.7,1.6,0.8
CCc1nc(SCC(=O)NCCc2ccccc2)n[nH]1,1.6,-7.3,0.6,35.3*,3454,-5.8,1.1,0.4,2.7
OC(CNC1Cc2ccccc2C1)c1ccccc1 (stereo not given),-3.5,-3.2,3.8,35.7*,2820,-4.8,-0.8,-3.0,0.1
CC(=O)Nc1ccc(NC(=O)C2C3C=CC(C3)C2C(=O)O)cc1 (stereo not given),-3.4,-0.9,3.4,-8.7,3975,0.5,x,x,x
CC(C)N(Cc1ccccc1)C(=O)CC(=O)N(Cc1ccccc1)C(C)C,-2.0,-0.3,8.7,36.2*,5070,12.2,0.1,-3.7,-1.9
CC(C)CCn1c(-c2nonc2N)nc2ccccc21,-3.1,-1.5,1.1,32.3,3532,-7.2,-0.6,-3.5,-2.5
O=C(O)c1ccccc1-n1c2ccccc2c2ccccc21,4.0,2.3,1.5,9.1,3616,2.0,x,x,x
COC(=O)C1=C(C)NC(C)=C(C(=O)OC)C1c1ccc(NC(C)=O)cc1,-3.9,8.9,-0.1,-0.8,10473,1.1,x,x,x
CN(C)c1nc(Oc2ccc(N)cc2)nc(N(C)C)n1,-2.6,2.6,1.3,16.7,3117,-2.4,x,x,x
CCCCc1ccc(C(=O)NC(C(=O)O)C(C)C)cc1 (stereo not given),4.1,-3.2,31.2*,40.1*,8775,-23.7,-1.0,1.4,-3.0

# Screens as filed in PubChem BioAssay.
